In the library only some 19% were active in any assay of this set; here they are far more common.
HT1080 IDH1KD tx: qHTS for induction of synthetic lethality in tumor cells producing 2HG: qHTS for the HT-1080-IDH1KD cell line; HT-1080 IDH1 knockdown viability, ATP luminescence, 48 h; Potency, µM (doses to about 46.1 µM), for inactives: at the top dose activity, negative = toxicity, usual class: cytotoxic; hit rate 2% among 360,000; AID 686971, 2013;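 further: 0% = DMSO wells and -100% = cell-free medium wells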
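IDH1KD HT-1080 cells, 750/well, RPMI + 5% FBS; compound pinned after 2 h settling; 48 h, 37 °C; CellTiter-Glo luminescence; % activity normalised to DMSO and no-cell wells; curves fitted, classed by r2 and efficacy.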
KB-V1 MDR tox: qHTS assay for MDR1-selective chemotherapeutics: Primary screen using the drug-selected MDR subline cells KB-V1; Potency, µM (doses to about 46.1 µM), usual class: cytotoxic; KB-V1 MDR cells viability, CellTiter-Glo, 72 h; hit rate 3.4% among 400,000; AID 1347076, 2019; further: nearly all actives have a fitted effect of over 60% in size
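KB-V1 MDR subline cells in DMEM (phenol-red free, 10% FBS) exposed to compounds in qHTS concentration series for 72 h at 37 degrees C. Viability read by CellTiter-Glo luminescence; concentration-effect curves fitted after normalization and correction.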
KB-3-1 tox: qHTS assay for MDR1-selective chemotherapeutics: Primary screen using the parental adenocarcinoma cell KB-3-1; KB-3-1 viability, CellTiter-Glo ATP luminescence, 72 h; Potency, µM (doses to about 46.1 µM), actives largely listed as cytotoxic; hit rate 1.4% among 400,000; AID 1347075, 2019; further: nearly all actives have a fitted effect of over 60% in size
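Luminescent ATP read-out (CellTiter-Glo) measures survival of drug-naive KB-3-1 cells after 72 h compound exposure at 37 °C. Titration series was screened from lowest to highest concentration, with DMSO vehicle plates as background controls.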
HT1080-NT tox: qHTS for induction of synthetic lethality in tumor cells producing 2HG: qHTS for the HT-1080-NT fibrosarcoma cell line. HT-1080-NT fibrosarcoma viability, CellTiter-Glo ATP luminescence, 48 h. Potency, µM (top dose mostly 46.1 µM), for inactives: at the top dose activity, negative = less viability, hits mostly cytotoxic. hit rate 1.6% among 360,000. AID 686970, 2013;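 further: NT is the 2HG producing partner of a matched IDH1 knockdown line; 0% = DMSO-treated cells and -100% = media-only wells without cells; nearly all actives have a fitted effect of over 55% in size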
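750 cells/well, RPMI + 5% FBS; 2 h settle, compound pin-transfer, 48 h at 37 degrees C. CellTiter-Glo 10 min RT, luminescence. Normalized to DMSO and media-only wells.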
DT40 TDP1 CPT: qHTS for Inhibitors of human tyrosyl-DNA phosphodiesterase 1 (TDP1): qHTS in cells in presence of CPT; chicken DT40 Tdp1-/-;hTDP1 cells + 20 nM CPT, ATP luminescence, 48 h; Potency, µM (doses to about 46.2 µM), without a hit: top-dose activity change, negative = growth inhibition, actives largely listed as inhibitors; hit rate 12% among 420,000; further: nearly all actives have a fitted effect of over 55% in size
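Cell growth measured by CellTiter-Glo luminescence after a minimum 48 h, 37 C compound exposure with 20 nM CPT in Tdp1-knockout DT40 cells stably expressing hTDP1, seeded 400/well; qHTS titration format.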
DT40 TDP1 no CPT: qHTS for Inhibitors of human tyrosyl-DNA phosphodiesterase 1 (TDP1): qHTS in cells in absence of CPT | Potency, µM (highest dose often 46.2 µM), for the others: top-dose activity change, negative = growth inhibition, most hits filed as inhibitors | hit rate 15% among 420,000 | DT40 Tdp1-/- hTDP1 cells, no CPT, ATP luminescence, 48 h | AID 686978, 2013; further: nearly all actives have a fitted effect of over 55% in size
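Seeded 400 DT40-hTDP1 cells/well (vehicle DMSO, no 20 nM CPT); pinned compounds; ≥48 hr at 37 °C; CellTiter-Glo luminescence as viability measure.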
* marks the source's active call; other numbers are inactive results; i = inactive; ? = inconclusive; . = no result shown. The call rests on the fitted dose curve; in most records, active means well fitted curve in the direction sought with a large enough effect; inconclusive means small, poorly fitted or top-dose-only effect, or another doubt; inactive means no such curve, though single readings can be large; an effect the other way counts as inactive or inconclusive. Unless noted, on the % scale 0 is the no-effect control and ±100 the full control effect; potency means the concentration at half of the fitted maximal effect.

SMILES | HT1080 IDH1KD tx | KB-V1 MDR tox | KB-3-1 tox | HT1080-NT tox | DT40 TDP1 CPT | DT40 TDP1 no CPT
CCCOc1ccc(N/C=C/C(=O)c2cc(OC)c(OC)c(OC)c2)cc1 | -2% | ? | i | -1% | ? | 23µM*
CN1C(=O)N(C)c2ccc(Br)c3cccc1c23 | 4% | i | i | 19% | ? | ?
CC1=C2C3OC(=O)C(C)C3CCC2(C)C=C(Br)C1=O (centres undefined) | 2% | ? | ? | 0% | -11% | 21µM*
Cc1cc2nc(-c3ccccc3)c(CC3CCCCC3)n2c(C)c1Br | ? | i | i | -19% | 23µM* | 15µM*
CC(Nc1cccc(C(=O)NC2CC2)c1)c1nnc(-c2ccccc2)o1 (centres undefined) | 10% | ? | i | 1% | -19% | -25%
CCc1ccc(C(=O)Cc2cc3cccc(OC)c3oc2=O)cc1 | 0% | i | i | -1% | -2% | -28%
CC(=O)C(C(C)=O)C1(O)C(=O)c2ccccc2C1=O | 1% | i | i | -12% | 26µM* | 23µM*
Cc1nc2c3ccccc3nc(SCC(=O)c3ccc(Cl)cc3)n2n1 | 19% | 10µM* | i | 10% | ? | 18µM*
COc1ccc2c(c1)CCC1(C)CC(=O)C(Br)=C21 (centres undefined) | -10% | 6.5µM* | ? | -13% | -11% | ?
O=S(=O)(CCN1CCN(C(c2ccccc2)c2ccccc2)CC1)C(F)(F)F | 18µM* | i | i | ? | 7.3µM* | 18µM*
N#C/C(=C\c1ccc(OCc2ccccc2)cc1)C(N)=O | 0% | i | i | -6% | ? | 23µM*
CCCN(Cc1cccs1)C(=O)Nc1ccc(F)c(Cl)c1 | . | i | i | . | ? | ?
COc1ccc(Cl)cc1NC(=O)c1ccc2nc(Cc3ccccc3)oc2c1 | . | i | i | . | ? | ?
Cc1ccc(S(=O)(=O)NCC(=O)Nc2ccc(C(F)(F)F)cc2)cc1 | 1% | i | i | 6% | ? | ?
Cc1[nH]ccc(=O)c1OC1OC(CO)C(O)C(O)C1O (centres undefined) | 16% | i | i | 14% | 4% | 0%
Cc1ccc(NCc2cc3cc4c(cc3n(CC(=O)Nc3ccc(F)cc3F)c2=O)OCCO4)cc1 | . | i | ? | . | . | .
c1ccc(-c2cccc(N3CC[C@@]4(CCCNC4)C3)c2)cc1 | . | . | . | . | 8.2µM* | 6.5µM*
CCC(C)NC(=S)N(Cc1cc2cc(C)ccc2n2nnnc12)CC(C)(C)NC(C)C (centres undefined) | 2% | i | ? | 9% | 16µM* | 16µM*
Cc1cccc(N2C(=O)c3cccc4c(N5CCCCC5)c([N+](=O)[O-])cc(c34)C2=O)c1C | -5% | ? | i | -4% | ? | ?
O=C1NCC(COc2ccc(Cl)cc2)O1 (centres undefined) | -3% | i | i | 13% | -13% | -6%
O=C(CSc1nnc(COc2ccc(Cl)cc2)o1)Nc1nccs1 | -11% | i | i | -17% | 3% | 5%
COc1cc(Nc2nc3c(N)cc(C(F)(F)F)cc3nc2-c2ccccc2)cc(OC)c1OC | -22% | i | i | -5% | ? | 13µM*
CCCCN(CCCC)C(=O)CSc1nnc(-c2cc(OC)c(OC)c(OC)c2)o1 | -12% | 13µM* | ? | 8% | 18µM* | 14µM*
CN(CC(=O)Nc1ccc(F)c(F)c1F)C(=O)C1CSC2(C)CCC(=O)N12 (centres undefined) | 6% | i | i | -1% | -22% | 0%
Cc1cc(C)n(-c2nc(NCCCN(C)C)c3c4c(sc3n2)CCCC4)n1 | ? | ? | ? | 15µM* | ? | ?
SMILES | HT1080 IDH1KD tx | KB-V1 MDR tox | KB-3-1 tox | HT1080-NT tox | DT40 TDP1 CPT | DT40 TDP1 no CPT
CC(C)COc1ccc(C(=O)NCC2(N3CCN(C)CC3)CCCCC2)cc1 | . | . | . | . | ? | 18µM*
COC(=O)c1sccc1S(=O)(=O)N1CCN(c2cccc(C)c2C)CC1 | . | i | i | . | ? | 23µM*
COc1ccc(OC)c(Nc2cc(C(=O)NCCCN3CCOCC3)c3ccccc3n2)c1 | ? | 18µM* | i | -30% | ? | 23µM*
CCc1c(C)nc2cc(-c3ccc(OC)c(OC)c3)nn2c1N1CCCC1 | -21% | ? | i | ? | ? | 23µM*
Fc1ccc(Nc2nc(N3CCOCC3)c3ccccc3n2)cc1 | -18% | 16µM* | ? | -1% | ? | 23µM*
COc1ccc(Cl)cc1NC(=O)c1noc(C)c1[N+](=O)[O-] | 0% | i | i | 14% | 2.9µM* | 2.3µM*
O=S1(=O)CCN(c2ccccc2CC(c2c[nH]c3ccccc23)c2c[nH]c3ccccc23)CC1 | ? | ? | ? | ? | 8.2µM* | 13µM*
CN(C)CCN1CCN(C2CN(C3CCCCC3)S(=O)(=O)C2)CC1 (centres undefined) | 15% | i | i | 17% | ? | -7%
O=C(CCN1C(=O)/C(=C/c2ccccc2)SC1=S)NC1CCS(=O)(=O)C1 (centres undefined) | 20% | i | i | 10% | -29% | -15%
COc1cccc(CN(C)C(=O)c2cc(COc3ccc4ncccc4c3)on2)c1 | -20% | 4.1µM* | 4.1µM* | ? | 3.3µM* | 2.9µM*
